In the supplement of paper PMC11732987, “Enantioselective OTUD7B fragment discovery through chemoproteomics screening and high-throughput optimisation” (Communications Chemistry, 2025):

Assays:
Experiment in all cases: log2 ratio of Biotin-Ahx-Ub-VS probe labelling (fragment/DMSO); higher = less target engagement (more negative = stronger competition), active = hit call of the paper (q ≤ 0.05, log2 ratio ≤ -1)
Conditions in all cases: compound concentration: 200 uM; treatment time: 3 h
[1] = molecular target: T1, USP19 (UniProt O94966)
T1 sequence (whole entry): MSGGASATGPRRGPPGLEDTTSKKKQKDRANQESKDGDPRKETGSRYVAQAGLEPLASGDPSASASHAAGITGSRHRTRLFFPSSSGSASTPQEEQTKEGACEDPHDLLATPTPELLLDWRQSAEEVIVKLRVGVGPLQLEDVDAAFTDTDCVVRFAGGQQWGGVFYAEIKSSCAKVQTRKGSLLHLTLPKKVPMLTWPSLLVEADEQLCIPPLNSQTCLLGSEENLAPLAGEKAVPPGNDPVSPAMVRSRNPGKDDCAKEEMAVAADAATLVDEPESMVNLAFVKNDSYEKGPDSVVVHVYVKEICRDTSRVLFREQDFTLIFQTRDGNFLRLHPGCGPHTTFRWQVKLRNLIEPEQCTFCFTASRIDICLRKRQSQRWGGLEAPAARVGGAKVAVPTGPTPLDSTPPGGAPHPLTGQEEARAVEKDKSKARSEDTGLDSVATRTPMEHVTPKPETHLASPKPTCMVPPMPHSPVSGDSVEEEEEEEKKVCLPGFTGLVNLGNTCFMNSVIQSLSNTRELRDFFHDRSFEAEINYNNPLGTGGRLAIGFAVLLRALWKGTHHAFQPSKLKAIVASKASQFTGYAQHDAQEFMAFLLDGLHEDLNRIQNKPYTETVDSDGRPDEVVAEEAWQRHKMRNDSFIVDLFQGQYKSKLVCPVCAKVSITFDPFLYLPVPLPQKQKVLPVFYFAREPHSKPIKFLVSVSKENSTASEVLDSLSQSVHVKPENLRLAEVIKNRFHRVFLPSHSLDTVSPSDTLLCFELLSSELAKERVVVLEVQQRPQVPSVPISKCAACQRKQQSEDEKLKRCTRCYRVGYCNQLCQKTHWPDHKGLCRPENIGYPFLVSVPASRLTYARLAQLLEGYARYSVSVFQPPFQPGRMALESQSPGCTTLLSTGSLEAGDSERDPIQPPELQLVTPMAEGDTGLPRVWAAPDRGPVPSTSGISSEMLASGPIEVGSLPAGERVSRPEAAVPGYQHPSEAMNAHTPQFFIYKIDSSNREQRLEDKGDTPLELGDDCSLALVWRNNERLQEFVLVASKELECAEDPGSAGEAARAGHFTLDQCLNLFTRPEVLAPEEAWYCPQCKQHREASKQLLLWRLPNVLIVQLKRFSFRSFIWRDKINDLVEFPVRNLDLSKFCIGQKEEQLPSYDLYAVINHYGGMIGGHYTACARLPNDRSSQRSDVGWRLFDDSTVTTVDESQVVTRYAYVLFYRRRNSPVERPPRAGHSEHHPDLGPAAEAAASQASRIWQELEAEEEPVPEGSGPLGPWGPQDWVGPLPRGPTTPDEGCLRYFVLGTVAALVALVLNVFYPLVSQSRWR
Procedure, shortened: (§1)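 Each value is an average log2 ratio of fragment to vehicle, tested by unpaired t-test. The underlying Spectronaut label-free quantities were global-median-normalised, and only proteins with ≥2 unique peptides were included. Triplicate HEK293T lysate samples (495 µg) were exposed to fragment at 200 µM or vehicle for 3 h, then to Biotin-Ahx-Ub-VS at 0.5 µM final for 1 h, before NeutrAvidin enrichment of labelled DUBs, LysC and trypsin digestion, and diaPASEF LC-MS/MS.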

[2] = molecular target: USP24 (UniProt Q9UPU5)
Sequence of USP24 (Q9UPU5 whole entry): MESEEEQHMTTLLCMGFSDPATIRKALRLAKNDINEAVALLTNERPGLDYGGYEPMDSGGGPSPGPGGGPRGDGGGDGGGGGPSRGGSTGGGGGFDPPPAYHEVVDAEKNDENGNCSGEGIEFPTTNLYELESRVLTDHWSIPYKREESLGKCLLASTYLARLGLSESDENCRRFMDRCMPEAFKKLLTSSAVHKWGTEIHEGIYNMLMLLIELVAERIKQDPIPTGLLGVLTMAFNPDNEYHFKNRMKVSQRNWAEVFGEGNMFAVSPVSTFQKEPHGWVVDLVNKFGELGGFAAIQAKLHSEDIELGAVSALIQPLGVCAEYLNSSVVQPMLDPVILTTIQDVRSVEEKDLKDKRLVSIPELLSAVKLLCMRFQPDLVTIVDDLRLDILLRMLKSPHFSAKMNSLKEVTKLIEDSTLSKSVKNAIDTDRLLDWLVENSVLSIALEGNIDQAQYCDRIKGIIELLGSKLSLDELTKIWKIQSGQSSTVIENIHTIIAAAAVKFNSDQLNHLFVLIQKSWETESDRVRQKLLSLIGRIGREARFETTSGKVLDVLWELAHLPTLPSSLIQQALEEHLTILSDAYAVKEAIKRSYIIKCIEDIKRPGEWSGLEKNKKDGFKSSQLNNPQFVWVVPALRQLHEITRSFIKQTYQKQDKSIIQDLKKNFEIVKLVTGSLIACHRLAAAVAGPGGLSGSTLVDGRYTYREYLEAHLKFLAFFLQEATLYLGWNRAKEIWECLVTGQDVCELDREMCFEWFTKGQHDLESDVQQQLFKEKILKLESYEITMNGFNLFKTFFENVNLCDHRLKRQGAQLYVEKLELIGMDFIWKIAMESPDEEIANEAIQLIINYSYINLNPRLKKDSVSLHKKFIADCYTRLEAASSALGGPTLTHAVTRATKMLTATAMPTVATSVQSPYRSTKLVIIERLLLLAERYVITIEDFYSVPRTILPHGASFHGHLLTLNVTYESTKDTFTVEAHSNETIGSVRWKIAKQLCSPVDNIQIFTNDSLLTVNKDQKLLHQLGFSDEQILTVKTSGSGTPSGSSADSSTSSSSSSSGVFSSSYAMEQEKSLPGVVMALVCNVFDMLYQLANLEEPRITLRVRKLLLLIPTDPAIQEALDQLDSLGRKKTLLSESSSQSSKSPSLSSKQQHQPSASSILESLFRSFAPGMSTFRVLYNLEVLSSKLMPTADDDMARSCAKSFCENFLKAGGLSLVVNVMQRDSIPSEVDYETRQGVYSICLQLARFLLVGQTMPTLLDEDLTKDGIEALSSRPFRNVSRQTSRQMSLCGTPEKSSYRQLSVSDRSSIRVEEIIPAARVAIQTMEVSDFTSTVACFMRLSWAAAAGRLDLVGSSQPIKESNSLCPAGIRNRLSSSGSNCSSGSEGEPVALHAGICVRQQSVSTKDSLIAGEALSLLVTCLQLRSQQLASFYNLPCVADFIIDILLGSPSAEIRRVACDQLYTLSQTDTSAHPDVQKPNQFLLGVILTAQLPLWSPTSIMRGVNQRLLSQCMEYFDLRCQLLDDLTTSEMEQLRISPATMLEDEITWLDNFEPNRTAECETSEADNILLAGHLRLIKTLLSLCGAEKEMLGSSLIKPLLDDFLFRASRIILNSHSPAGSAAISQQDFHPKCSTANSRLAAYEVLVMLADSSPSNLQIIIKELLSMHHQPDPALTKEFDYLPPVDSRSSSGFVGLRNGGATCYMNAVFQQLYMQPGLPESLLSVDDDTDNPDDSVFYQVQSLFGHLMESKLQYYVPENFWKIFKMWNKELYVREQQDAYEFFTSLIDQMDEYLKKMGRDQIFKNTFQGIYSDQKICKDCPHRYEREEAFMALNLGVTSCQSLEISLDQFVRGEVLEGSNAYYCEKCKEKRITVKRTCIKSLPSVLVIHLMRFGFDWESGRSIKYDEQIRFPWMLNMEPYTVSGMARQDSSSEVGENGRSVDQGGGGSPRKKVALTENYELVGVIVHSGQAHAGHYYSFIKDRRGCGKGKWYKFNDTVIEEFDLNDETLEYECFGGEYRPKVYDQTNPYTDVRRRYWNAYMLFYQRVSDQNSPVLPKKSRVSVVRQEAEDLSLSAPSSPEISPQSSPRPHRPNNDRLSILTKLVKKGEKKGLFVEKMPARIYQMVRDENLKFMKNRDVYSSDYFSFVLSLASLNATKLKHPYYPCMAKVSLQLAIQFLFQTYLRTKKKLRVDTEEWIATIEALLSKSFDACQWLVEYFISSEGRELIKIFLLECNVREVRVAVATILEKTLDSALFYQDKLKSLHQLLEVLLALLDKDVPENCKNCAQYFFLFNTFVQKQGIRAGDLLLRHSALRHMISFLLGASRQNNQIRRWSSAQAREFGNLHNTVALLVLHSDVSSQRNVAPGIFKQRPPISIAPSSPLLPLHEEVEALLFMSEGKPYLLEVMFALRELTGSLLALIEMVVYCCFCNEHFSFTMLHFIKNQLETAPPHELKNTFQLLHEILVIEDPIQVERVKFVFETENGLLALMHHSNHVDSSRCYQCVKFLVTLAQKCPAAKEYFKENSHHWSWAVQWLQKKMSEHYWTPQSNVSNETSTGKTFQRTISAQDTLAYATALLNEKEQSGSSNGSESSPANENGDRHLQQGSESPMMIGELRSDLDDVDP
Procedure, shortened: as §1

[3] = molecular target: T2, USP25 (UniProt Q9UHP3)
T2 sequence (whole entry): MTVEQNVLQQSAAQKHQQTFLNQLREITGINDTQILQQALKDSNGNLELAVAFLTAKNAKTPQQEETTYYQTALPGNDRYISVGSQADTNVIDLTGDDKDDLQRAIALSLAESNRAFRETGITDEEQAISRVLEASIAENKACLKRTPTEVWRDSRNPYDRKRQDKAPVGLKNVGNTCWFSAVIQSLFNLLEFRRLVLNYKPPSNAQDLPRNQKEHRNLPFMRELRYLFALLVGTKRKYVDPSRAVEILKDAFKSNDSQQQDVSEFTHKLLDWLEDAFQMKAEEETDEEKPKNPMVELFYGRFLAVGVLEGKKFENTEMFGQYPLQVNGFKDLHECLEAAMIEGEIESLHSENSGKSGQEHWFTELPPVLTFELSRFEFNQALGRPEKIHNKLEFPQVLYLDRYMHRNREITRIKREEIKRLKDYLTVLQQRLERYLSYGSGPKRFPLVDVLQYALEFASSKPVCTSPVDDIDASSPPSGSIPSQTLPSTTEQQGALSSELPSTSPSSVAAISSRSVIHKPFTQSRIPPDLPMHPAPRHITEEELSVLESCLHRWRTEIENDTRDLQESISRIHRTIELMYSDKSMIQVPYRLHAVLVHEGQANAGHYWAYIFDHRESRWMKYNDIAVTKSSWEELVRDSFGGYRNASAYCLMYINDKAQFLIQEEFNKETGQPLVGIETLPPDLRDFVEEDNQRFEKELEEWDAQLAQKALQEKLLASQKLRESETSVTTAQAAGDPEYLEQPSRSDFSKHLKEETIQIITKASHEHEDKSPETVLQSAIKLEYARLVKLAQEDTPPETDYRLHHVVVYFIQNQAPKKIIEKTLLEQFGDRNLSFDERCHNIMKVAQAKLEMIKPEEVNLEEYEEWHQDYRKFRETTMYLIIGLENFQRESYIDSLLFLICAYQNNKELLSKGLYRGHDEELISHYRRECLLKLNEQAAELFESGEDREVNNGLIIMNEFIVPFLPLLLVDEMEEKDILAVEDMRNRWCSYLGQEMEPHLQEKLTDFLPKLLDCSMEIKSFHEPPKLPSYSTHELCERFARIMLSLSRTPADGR
Procedure, shortened: as §1

[4] = molecular target: T3, USP28 (UniProt Q96RU2)
T3 sequence (whole entry): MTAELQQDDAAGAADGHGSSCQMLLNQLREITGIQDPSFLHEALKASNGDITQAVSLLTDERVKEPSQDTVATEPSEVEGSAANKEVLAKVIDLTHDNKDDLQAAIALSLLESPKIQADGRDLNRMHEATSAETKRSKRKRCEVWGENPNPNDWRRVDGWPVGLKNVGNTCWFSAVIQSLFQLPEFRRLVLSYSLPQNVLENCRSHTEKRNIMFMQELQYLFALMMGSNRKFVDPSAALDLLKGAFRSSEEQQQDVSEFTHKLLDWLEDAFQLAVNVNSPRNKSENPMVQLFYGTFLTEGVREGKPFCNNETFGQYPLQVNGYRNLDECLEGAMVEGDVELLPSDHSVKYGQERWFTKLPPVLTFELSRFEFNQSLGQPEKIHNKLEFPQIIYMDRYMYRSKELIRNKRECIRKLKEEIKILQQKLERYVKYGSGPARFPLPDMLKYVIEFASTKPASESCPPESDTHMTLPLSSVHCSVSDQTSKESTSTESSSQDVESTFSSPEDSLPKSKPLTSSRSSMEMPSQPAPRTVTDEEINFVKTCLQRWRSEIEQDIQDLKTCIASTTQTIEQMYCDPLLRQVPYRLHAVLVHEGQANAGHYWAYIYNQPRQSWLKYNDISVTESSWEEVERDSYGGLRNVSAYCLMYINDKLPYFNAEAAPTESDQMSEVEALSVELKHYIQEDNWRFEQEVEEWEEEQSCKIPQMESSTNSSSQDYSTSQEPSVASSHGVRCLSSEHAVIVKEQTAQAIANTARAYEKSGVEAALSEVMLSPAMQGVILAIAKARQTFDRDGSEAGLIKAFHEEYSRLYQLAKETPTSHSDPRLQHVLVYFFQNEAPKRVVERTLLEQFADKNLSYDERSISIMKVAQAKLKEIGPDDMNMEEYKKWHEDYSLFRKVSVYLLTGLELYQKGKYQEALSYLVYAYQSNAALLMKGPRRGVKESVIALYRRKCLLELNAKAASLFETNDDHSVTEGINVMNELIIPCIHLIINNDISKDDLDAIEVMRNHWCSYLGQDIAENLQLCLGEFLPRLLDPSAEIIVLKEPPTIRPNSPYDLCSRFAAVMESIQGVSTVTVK
Procedure, shortened: as §1

Measured: log2 ratio of Biotin-Ahx-Ub-VS probe labelling

O=C(CCl)NCC1(c2ccccc2)CC1
inactive: [1] -0.058 | [2] -0.208 | [3] -0.366 | [4] -0.447
